# Columns and labels:
# Test in all cases: PBM binding z-score (relative to random genomic background probes); higher = stronger binding; sequences stand for … in GC…GCGATTGACAGCGTAGAATGAAGG
# [1] = tested on: FXR:RXRa (NR concentration 270 nM, RXRa partner concentration 90 nM)
# How it was run: (§1)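 Custom Agilent 4×180K protein-binding microarrays carried double-stranded probes. Their 34-nt variable regions held direct-repeat seeds, single-nucleotide variants, half-site ablations and random human genomic background sequences. Arrays were incubated 1 h with ligand-free nuclear receptor dimers in PBS pH 7.4, 2% milk, 0.02% Triton X-100, 1 mM DTT, 0.2 mg/mL BSA and 0.4 mg/ml salmon testes DNA. Antibodies against each partner (one per run) detected binding, and scanned fluorescence was regression-normalized. Binding z-scores use random background probes as reference.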
# [2] = tested on: LXRa:RXRa (NR concentration 270 nM, RXRa partner concentration 90 nM)
# How it was run: as §1
# [3] = tested on: LXRa homodimer (NR concentration 270 nM)
# How it was run: as §1
# [4] = tested on: LXRb:RXRa (NR concentration 270 nM, RXRa partner concentration 90 nM)
# How it was run: as §1
# [5] = tested on: LXRb homodimer (NR concentration 270 nM)
# How it was run: as §1
# [6] = tested on: PPARa:RXRa (NR concentration 270 nM, RXRa partner concentration 90 nM)
# How it was run: as §1
# [7] = tested on: PPARg:RXRa (NR concentration 180 nM, RXRa partner concentration 90 nM)
# How it was run: as §1
# [8] = tested on: PPARg:RXRa 270nM:90nM, anti-RXR (NR concentration 270 nM, RXRa partner concentration 90 nM)
# How it was run: as §1
# [9] = tested on: PPARg:RXRa 30nM:10nM, anti-RXR (NR concentration 30 nM, RXRa partner concentration 10 nM)
# How it was run: as §1
# [10] = tested on: PPARg:RXRa 90nM:30nM, anti-RXR (NR concentration 90 nM, RXRa partner concentration 30 nM)
# How it was run: as §1
# [11] = tested on: PPARg:RXRa DBDmut IVT, anti-RXR (DBD mutation: RXRa K156A/R161A, NR concentration 270 nM, RXRa partner concentration 90 nM)
# How it was run: as §1
# [12] = tested on: PPARg:RXRa IVT, anti-PPARg (NR concentration 270 nM, RXRa partner concentration 90 nM)
# How it was run: as §1
# [13] = tested on: PPARg DBDmut:RXRa IVT, anti-PPARg (DBD mutation: PPARg1 K132A/R137A, NR concentration 270 nM, RXRa partner concentration 90 nM)
# How it was run: as §1
# [14] = tested on: PPARg DBDmut IVT, anti-PPARg (DBD mutation: PPARg1 K132A/R137A, NR concentration 270 nM)
# How it was run: as §1
# [15] = tested on: PPARg homodimer (NR concentration 180 nM)
# How it was run: as §1
# [16] = tested on: PXR:RXRa (NR concentration 270 nM, RXRa partner concentration 90 nM)
# How it was run: as §1
# [17] = tested on: PXR homodimer (NR concentration 270 nM)
# How it was run: as §1
# [18] = tested on: RARa:RXR (NR concentration 270 nM, RXRa partner concentration 90 nM)
# How it was run: as §1
# [19] = tested on: RARa homodimer (NR concentration 270 nM)
# How it was run: as §1
# [20] = tested on: RARb:RXRa (NR concentration 270 nM, RXRa partner concentration 90 nM)
# How it was run: as §1
Sequence,PBM binding z-score [1],PBM binding z-score [2],PBM binding z-score [3],PBM binding z-score [4],PBM binding z-score [5],PBM binding z-score [6],PBM binding z-score [7],PBM binding z-score [8],PBM binding z-score [9],PBM binding z-score [10],PBM binding z-score [11],PBM binding z-score [12],PBM binding z-score [13],PBM binding z-score [14],PBM binding z-score [15],PBM binding z-score [16],PBM binding z-score [17],PBM binding z-score [18],PBM binding z-score [19],PBM binding z-score [20]
ACTCGGAGGACTAAGGTCAGAGCTACGCCAGTGA,1.93,1.78,0.464,1.49,-0.00791,2.52,1.93,2.96,0.578,2.41,-0.123,0.778,-0.0206,-0.832,1.27,1.8,0.241,2.92,-0.326,2.88
TTACCAAGGTGAGCTGAGGTTGTTGATCCAACTC,0.871,-0.206,-0.484,-0.269,-1.04,0.271,-0.354,0.187,-0.357,-0.0442,1.22,1.51,-0.399,-0.245,-0.248,2.03,-0.915,0.168,-0.951,0.78
CCAGACAGGTGAGAAGGTAATTCAGCCTCGATTA,-0.0604,-0.00281,0.0932,0.0559,-0.31,0.475,0.379,0.635,-0.0755,0.116,1.14,0.682,-0.0729,-0.734,0.321,-0.0378,0.107,0.349,0.94,0.555
TAGCCTAGGTCATTGGGCCAGTATTGTACGCATC,4.48,3.6,0.903,2.28,0.642,3.66,3.19,3.33,1.04,2.35,2.88,3.82,0.545,-0.273,1.88,1.57,-0.247,2.41,-0.7,3.58
TGTCAAAGTTCAAAGGTAACGTGAGTATCCACAC,6.92,6.79,4.59,4.91,1.54,5.99,8.97,7.93,6.04,7.73,0.486,4.72,1.71,2.12,3.33,5.78,3.67,6.92,0.948,5.15
TCGAGTAGGTTTCCAATGGGGCATTCAGCTTTCT,0.0114,-0.0745,-0.502,0.0167,-0.0602,-0.255,-0.735,0.178,0.836,0.304,1.53,0.378,-1.11,-0.734,-1.12,-0.503,-1.03,-0.636,-1.26,-0.326
GCATATAGGTAATACAAGGAGAAAGTCCGATTGT,0.156,-0.0258,-0.258,-0.357,-0.633,0.37,1.06,0.421,0.217,0.104,3.9,2.35,0.451,1,-0.266,-0.205,0.00189,0.277,0.43,-0.406
CATCCAAGGTCAGCAGGTCAGTGAAAGCGACGTG,6.25,4.68,1.66,3.31,0.653,4.79,4.86,4.71,1.81,3.37,3.12,4.02,0.104,0.555,4.34,3.82,1.14,5.21,2.38,5.17
CCTACCGGGCCAAGGTCATTGATCAGTCAAAGCA,3.14,3.01,1.23,2.66,-0.522,3.66,1.86,2.48,0.154,1.76,0.244,1.19,-0.794,-1.36,1.88,3.79,1.52,4,0.296,3.42
TCATATAGGTAAAAAGGTGAAAGTCCGTAAGTTA,1.56,1.85,0.558,1.8,0.394,3.53,3.87,5.05,5.01,5.53,4.17,4,0.729,0.649,1.85,1.4,0.696,2.87,1.81,2.03
CGGCCAAGGTCAGCAGGTCAGTGAAAGCGACGTG,5.72,3.58,-0.0772,2.9,-0.899,4.86,4.33,4.32,0.918,2.85,3.06,3.74,-0.746,-1.2,2.33,3.48,0.241,4.37,0.145,5.34
CCTACTGGGCCATCAGGTCATTGATATCAACGTT,1.4,1.19,1.28,1.56,-0.271,2.79,2.68,3.7,1.46,3.18,4.98,4.72,0.527,-0.213,1.26,1.56,0.961,1.65,0.0562,2.1
CTCGAAAGATCGGTTGAGGTGAGTATACGGATAA,0.238,-0.622,-0.531,-0.146,-0.43,0.0167,-0.0366,-0.226,-0.244,-0.262,-0.303,0.165,0.37,0.142,-0.353,-0.0362,-0.0981,0.657,-0.222,0.00694
CTCGAAAGGTCGTGCTGAGGTGAGTATACCAAAC,4.89,3.82,0.000478,3.31,-0.153,4.82,2.58,3.85,1.23,2.67,0.827,1.96,0.22,0.0024,1.84,3.61,0.222,4.16,-0.373,3.93
CCTAGTTGGTCAAGGTCACACAAGCTATAGGTAC,4.29,3.95,1.98,3.76,1.03,4.21,3.5,4.1,1.36,2.63,2.43,4.01,1.16,1.04,4.16,4.47,2.97,4.29,2.77,4.33
ATCTCGAGGTAAAGTTCAGTGAAAGATCGATAGA,1.3,1.92,1.04,1.29,0.424,2.4,2.53,3.53,1.91,3.69,0.243,1.24,0.853,0.574,1.21,2.17,1.44,1.34,0.469,2.86
TCTTGTAGATCAAGCAGGTTAAGGAAGCCTGAGT,0.133,0.211,-0.315,0.139,-0.226,0.674,-0.544,1.08,2.6,1.8,1.51,0.345,0.213,-0.0431,-0.0432,0.142,0.105,0.407,-0.315,0.0755
CAAACTAGGTCAAGGTCACAGTCGGTTTGTGCCA,6.76,5.24,3.28,4.15,0.607,6.25,9.88,8.18,6.72,8.13,8.39,8.56,6.22,2.94,5.11,5.3,1.75,5.94,1.99,5.17

# Reference: the supplement of paper PMC6555819
